The values that follow come from PubChem BioAssay.

The structures appear in SMILES notation. A number with no mark means an inactive call. For some of these results: Measured potencies and affinities stand elsewhere. Active and inactive are the calls of the source. Unless noted, how the calls were made is not given here.

Experiment [1] in a line: antimalarial activity against Dd2 strain (AID 2302;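 active means growth inhibition above 50% at the single 2 µM test dose, taken to imply half-maximal potency below 2 µM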;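 further: 0% = DMSO untreated growth and 100% = chloroquine plus artemisinin killed control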). Conditions: P. falciparum Dd2 in RBCs, LDH growth readout, 72 h; at 2 µM; stronger effect = higher value.
Experiment [2] is described as follows: HepG2 cytotoxicity, primary screen, cytotoxicity control for P. falciparum antimalarial project, cell-based, ATP luminescence (AID 2303;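 active means inhibition above 50%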;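 further: 0% = DMSO wells and 100% = digitonin-killed cells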). The settings on record: HepG2 viability, 24-48 h, at 10 µM, stronger effect = higher value.
Experiment [3] concerns the target L-lactate dehydrogenase (Plasmodium falciparum (isolate CDC / Honduras)) (UniProt Q27743). Put plainly: PfLDH activity inhibition – cell lysate, 3D7 strain, counter-screen for P. falciparum growth inhibition project (AID 2304).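 Further: 0% = vehicle and 100% = reference inhibitor.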 The settings on record: P. falciparum 3D7 crude extract, LDH APAD/NBT absorbance; at 2 µM; stronger effect = higher value. For orientation: Counterscreens check selectivity or assay interference.

Experiment [4] is described as follows: inhibition of 3D7 malaria parasite growth – strain 3D7 (AID 2306).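 Further: 0% = DMSO wells and 100% = chloroquine plus artemisinin control wells.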 Conditions: P. falciparum 3D7 erythrocytic growth, LDH absorbance, 72 h; at 2 µM; stronger effect = higher value.
Experiment [5] has as its target Calcium-dependent protein kinase 1 (Plasmodium falciparum (isolate 3D7)) (UniProt P62344). Put plainly: PfCDPK1 kinase inhibitors, biochemical, TCAMS library (AID 1159585; cut-off not given, nearly all actives have IC50 up to about 0.98 µM;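 further: inhibitors leave more ATP so luminescence rises with inhibition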). The settings on record: recombinant PfCDPK1, Kinase-Glo ATP depletion luminescence. For orientation: Kinase-Glo reads ATP consumption through a luciferase reaction.
Experiment [6] deals with Plasmodium falciparum protein kinase 6 (PK6, PF3D7_1337100) (UniProt Q8IDW1). The experiment in a line: PfPK6 kinase inhibitors, biochemical, TCAMS library (AID 1159586). Conditions: recombinant PfPK6, Kinase-Glo ATP depletion luminescence.
Sequence of Plasmodium falciparum protein kinase 6 (PK6, PF3D7_1337100) (Q8IDW1 1-305): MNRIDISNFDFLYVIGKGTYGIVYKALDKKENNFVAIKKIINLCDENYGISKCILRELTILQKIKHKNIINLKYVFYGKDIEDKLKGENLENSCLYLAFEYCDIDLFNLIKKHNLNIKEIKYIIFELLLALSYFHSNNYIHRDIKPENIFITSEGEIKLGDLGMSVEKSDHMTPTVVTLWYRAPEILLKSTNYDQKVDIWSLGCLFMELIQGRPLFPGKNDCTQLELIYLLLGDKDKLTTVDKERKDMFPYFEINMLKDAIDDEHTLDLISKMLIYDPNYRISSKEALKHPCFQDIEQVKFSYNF
In experiment [7] the target is Protein kinase 7 (PK7), Plasmodium falciparum 3D7 (PF3D7_0213400) (UniProt Q7YTF7). The experiment in a line: inhibition of Plasmodium PK7 catalytic activity – biochemical, TCAMS antimalarial set, Kinase-Glo luminescence (AID 1159587). Conditions: recombinant PfPK7, Kinase-Glo ATP depletion luminescence.
Sequence of Protein kinase 7 (PK7), Plasmodium falciparum 3D7 (PF3D7_0213400) (Q7YTF7 1-343): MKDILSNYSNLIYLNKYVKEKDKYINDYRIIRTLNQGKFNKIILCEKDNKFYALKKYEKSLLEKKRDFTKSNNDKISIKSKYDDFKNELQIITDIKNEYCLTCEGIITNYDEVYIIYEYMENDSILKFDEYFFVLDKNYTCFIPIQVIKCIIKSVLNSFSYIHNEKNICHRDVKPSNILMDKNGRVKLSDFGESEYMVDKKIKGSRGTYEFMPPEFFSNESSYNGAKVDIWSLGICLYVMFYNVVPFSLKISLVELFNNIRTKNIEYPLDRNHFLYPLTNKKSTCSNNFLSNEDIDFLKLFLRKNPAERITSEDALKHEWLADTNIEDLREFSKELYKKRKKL
Experiment [8] concerns the target Calcium-dependent protein kinase 4 (Plasmodium falciparum (isolate 3D7)) (UniProt Q8IBS5). Put plainly: PfCDPK4 kinase inhibitors, biochemical, TCAMS library (AID 1159588; cut-off not given, nearly all actives have IC50 up to about 0.91 µM). Conditions: recombinant PfCDPK4, Kinase-Glo ATP depletion luminescence.

Sequence of Calcium-dependent protein kinase 4 (Plasmodium falciparum (isolate 3D7)) (Q8IBS5 whole entry, looked up): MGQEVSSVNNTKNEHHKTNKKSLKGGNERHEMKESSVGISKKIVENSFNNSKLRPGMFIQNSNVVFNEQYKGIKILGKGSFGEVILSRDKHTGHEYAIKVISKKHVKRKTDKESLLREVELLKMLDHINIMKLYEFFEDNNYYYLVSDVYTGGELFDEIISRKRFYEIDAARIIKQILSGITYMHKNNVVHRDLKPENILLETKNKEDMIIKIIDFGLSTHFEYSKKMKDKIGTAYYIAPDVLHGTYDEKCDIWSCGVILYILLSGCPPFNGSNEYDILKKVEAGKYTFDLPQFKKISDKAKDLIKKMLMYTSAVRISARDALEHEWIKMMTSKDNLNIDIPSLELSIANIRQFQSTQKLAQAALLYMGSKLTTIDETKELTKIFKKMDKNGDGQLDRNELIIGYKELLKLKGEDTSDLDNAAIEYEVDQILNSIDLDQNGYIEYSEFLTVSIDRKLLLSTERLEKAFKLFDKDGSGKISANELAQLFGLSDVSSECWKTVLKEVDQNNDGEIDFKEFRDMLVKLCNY
Sequence of Calcium-dependent protein kinase 1 (Plasmodium falciparum (isolate 3D7)) (P62344 whole entry, looked up): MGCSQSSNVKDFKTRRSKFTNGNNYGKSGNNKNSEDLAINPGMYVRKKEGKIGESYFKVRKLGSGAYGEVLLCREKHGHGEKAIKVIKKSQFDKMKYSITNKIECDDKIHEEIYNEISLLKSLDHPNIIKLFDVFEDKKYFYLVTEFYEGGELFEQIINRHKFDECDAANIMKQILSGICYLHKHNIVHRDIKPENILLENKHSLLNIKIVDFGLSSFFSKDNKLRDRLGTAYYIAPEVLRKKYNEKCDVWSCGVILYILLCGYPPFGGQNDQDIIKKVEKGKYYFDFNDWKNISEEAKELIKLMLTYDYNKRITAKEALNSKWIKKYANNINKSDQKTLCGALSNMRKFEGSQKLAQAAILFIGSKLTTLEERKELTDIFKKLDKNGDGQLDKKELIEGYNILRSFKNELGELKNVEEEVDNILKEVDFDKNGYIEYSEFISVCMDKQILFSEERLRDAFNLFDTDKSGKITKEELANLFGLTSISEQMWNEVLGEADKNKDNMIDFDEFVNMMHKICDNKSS
Sequence of L-lactate dehydrogenase (Plasmodium falciparum (isolate CDC / Honduras)) (Q27743 whole entry, looked up): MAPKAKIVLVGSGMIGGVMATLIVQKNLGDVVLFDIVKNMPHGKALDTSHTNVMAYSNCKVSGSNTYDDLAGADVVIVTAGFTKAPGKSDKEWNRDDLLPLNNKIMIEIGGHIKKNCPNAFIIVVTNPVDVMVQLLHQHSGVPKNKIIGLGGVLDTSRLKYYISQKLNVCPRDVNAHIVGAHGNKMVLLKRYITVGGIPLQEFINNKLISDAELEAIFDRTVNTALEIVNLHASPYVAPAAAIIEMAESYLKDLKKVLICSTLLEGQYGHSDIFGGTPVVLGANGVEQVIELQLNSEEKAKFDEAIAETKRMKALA

Consider `CCCC(C)Nc1nc(C)cc(N[C@@H](Cc2ccccc2)C(=O)Nc2ccc(OC)cc2)n1` (stereo not given in full), for which the growth inhibition in experiment [1] is 72% (active); in experiment [4], 100% (active). Also, the inhibition is 24% in experiment [2] and -1% in experiment [3]. The result in experiment [5], in experiment [6], in experiment [7] and in experiment [8] was inactive.

Consider `COc1ccc(Cl)cc1N1CCN(CCCNC(=O)c2ccc(-c3nc4cc(Cl)c(C)cc4[nH]3)s2)CC1`, for which the growth inhibition in experiment [1] is 97% (active); in experiment [4], 102% (active). Further, the inhibition in experiment [2] is -1%; in experiment [3], 1%. Moreover, the result in experiment [5], in experiment [6], in experiment [7] and in experiment [8] was inactive.

For `Cc1cccc2[nH]c(-c3ccc(-c4cccc(CN5CCCC5CN)c4)cc3)nc12` (stereo not given), the growth inhibition in experiment [1] was 32%; in experiment [4] it was 91% (active). For the same molecule, the values for the inhibition in experiment [2] and in experiment [3] were 7% and 3%, respectively. Also, the outcome in experiment [5], in experiment [6], in experiment [7] and in experiment [8] was inactive.

Regarding `CCCn1c(=N)c(C(=O)NCCc2ccccc2)cc2c(=O)n3cccc(C)c3nc21`, the growth inhibition in experiment [1] was 64% (active); in experiment [4] it was 100% (active). Besides, the inhibition is 8% in experiment [2] and 2% in experiment [3]. The result in experiment [5], in experiment [6], in experiment [7] and in experiment [8] was inactive.

For `COc1ccc(NC(=O)[C@H](Cc2ccccc2)Nc2cc(C)nc(NCCOc3ccccc3)n2)cc1`, the growth inhibition in experiment [1] was 25%; in experiment [4], 98% (active). In addition, the values for the inhibition in experiment [2] and in experiment [3] were 11% and 3%, respectively. For the same molecule, the result in experiment [5], in experiment [6], in experiment [7] and in experiment [8] was inactive.

With `CCOc1cccc(C2c3c(oc4ccccc4c3=O)C(=O)N2CCN(CC)CC)c1` (stereo not given), the growth inhibition in experiment [1] is 66% (active); in experiment [4], 100% (active). Besides, the inhibition in experiment [2] is 5%; in experiment [3] it was -2%. The result in experiment [5], in experiment [6], in experiment [7] and in experiment [8] was inactive.

As for `COc1ccc(Nc2nccc(NCC(O)c3cccc(C(F)(F)F)c3)n2)cc1` (stereo not given), the growth inhibition is 33% in experiment [1] and 98% (active) in experiment [4]. For the same molecule, the inhibition in experiment [2] was 22%; in experiment [3] it was -2%. Also, the outcome in experiment [5], in experiment [6], in experiment [7] and in experiment [8] was inactive.

Regarding `COC(=O)c1ccc(CCCNCC(O)c2cccc(C(F)(F)F)c2)cc1` (stereo not given), the growth inhibition in experiment [1] is 88% (active); in experiment [4], 97% (active). For the same molecule, the inhibition in experiment [2] is 0%; in experiment [3], 4%. Further, the result in experiment [5], in experiment [6], in experiment [7] and in experiment [8] was inactive.

For `COc1ccc2ncc(Cl)c([C@@H](O)CN3CCC(NCc4cc5c(cn4)OCCO5)CC3)c2c1`, the growth inhibition was 100% (active) in experiment [1] and 101% (active) in experiment [4]. The inhibition in experiment [2] was 8%; in experiment [3], 3%. For the same molecule, the outcome in experiment [5], in experiment [6], in experiment [7] and in experiment [8] was inactive.

For the molecule `COCC(C)n1c(SC(C)C(=O)Nc2cc([N+](=O)[O-])ccc2Cl)nc2ccccc2c1=O` (stereo not given), the results for the growth inhibition in experiment [1] and in experiment [4] were 94% (active) and 95% (active), respectively. Besides, the inhibition is -8% in experiment [2] and 2% in experiment [3]. In addition, the result in experiment [5], in experiment [6], in experiment [7] and in experiment [8] was inactive.

With `CO/C(=C\C=C\c1cc2cc(Cl)c(Cl)cc2[nH]1)C(=O)NCCCN1CCCC[C@H]1C`, the growth inhibition in experiment [1] was 91% (active); in experiment [4], 100% (active). Moreover, the inhibition in experiment [2] is 41%; in experiment [3] it was 3%. Further, the result in experiment [5], in experiment [6], in experiment [7] and in experiment [8] was inactive.

On to `COc1ccc2nccc([C@@H](O)CN3CCC(NCc4nc5c(F)cc(F)cc5[nH]4)CC3)c2c1`, for which the results for the growth inhibition in experiment [1] and in experiment [4] were 64% (active) and 99% (active), respectively. In addition, the inhibition is 19% in experiment [2] and 0% in experiment [3]. Besides, the result in experiment [5], in experiment [6], in experiment [7] and in experiment [8] was inactive.

As for `c1ccc(-n2ncc(CNCc3ccc(-c4ccc(-c5nc6ccccc6[nH]5)s4)cc3)n2)cc1`, the growth inhibition in experiment [1] is 46%; in experiment [4] it was 93% (active). For the same molecule, the results for the inhibition in experiment [2] and in experiment [3] were 27% and 4%, respectively. Moreover, the outcome in experiment [5], in experiment [6], in experiment [7] and in experiment [8] was inactive.

With `Cc1cccc2[nH]c(-c3ccc(-c4cccc(CNCCc5ccncc5)c4)s3)nc12`, the growth inhibition was 89% (active) in experiment [1] and 100% (active) in experiment [4]. Besides, the inhibition in experiment [2] was 11%; in experiment [3], 2%. Besides, the outcome in experiment [5], in experiment [6], in experiment [7] and in experiment [8] was inactive.

Take `Cc1cc(N(C)C)nc(Nc2ccc(NC(=O)Nc3ccccc3)cc2)n1`: the growth inhibition was 100% (active) in experiment [1] and 101% (active) in experiment [4]. The inhibition in experiment [2] is 10%; in experiment [3], -2%. The result in experiment [5], in experiment [6], in experiment [7] and in experiment [8] was inactive.

In the case of `CCCC1(NC[C@@H](O)[C@H](Cc2ccccc2)NC(=O)c2cc(NCC)cc(N3CCCCS3(=O)=O)c2)CC1`, the growth inhibition in experiment [1] and in experiment [4] was 98% (active) throughout. The inhibition is 1% in experiment [2] and 0% in experiment [3]. Also, the outcome in experiment [5], in experiment [6], in experiment [7] and in experiment [8] was inactive.

Consider `CN1CCN(CCCNCc2ccccc2-c2cccc(CNCc3ccc4c(c3)OCO4)c2)CC1`, for which the results for the growth inhibition in experiment [1] and in experiment [4] were 7% and 102% (active), respectively. Further, the inhibition was 34% in experiment [2] and -1% in experiment [3]. Moreover, the outcome in experiment [5], in experiment [6], in experiment [7] and in experiment [8] was inactive.

`O=C(Nc1ccc(Cl)c(Cl)c1)N1CCc2cc3nccc(N4CCN5CCC[C@H]5C4)c3cc21`: the growth inhibition in experiment [1] was 75% (active); in experiment [4], 100% (active). The inhibition in experiment [2] is 2%; in experiment [3] it was -7%. Moreover, the outcome in experiment [5], in experiment [6], in experiment [7] and in experiment [8] was inactive.

For the molecule `Cc1[nH]c(C)c(-c2ccc(OCc3ccccc3)cc2)c(=O)c1Br`, the growth inhibition is 96% (active) in experiment [1] and 97% (active) in experiment [4]. Moreover, the inhibition was 19% in experiment [2] and -2% in experiment [3]. Also, the outcome in experiment [5], in experiment [6], in experiment [7] and in experiment [8] was inactive.

Consider `O=C(CCOc1ccccc1)NCC1CCCO1` (stereo not given), for which the growth inhibition in experiment [1] was -11%; in experiment [4], 92% (active). The inhibition is -10% in experiment [2] and -3% in experiment [3]. Also, the result in experiment [5], in experiment [6], in experiment [7] and in experiment [8] was inactive.

A word on the inhibition: it is the change of the read-out against control, counted positive when it falls.
